High-throughput results: PubChem, National Center for Advancing Translational Sciences (NCATS)
Lassa entry: qHTS for Inhibitors of binding or entry into cells for Lassa Virus | Lassa virus pseudotyped entry inhibition, cell-based qHTS | Potency, µM (doses to about 49.2 µM), for the others: at the highest dose activity change, negative = inhibition, hits mostly inhibitors | hit rate 4.1% among 18,000 | AID 720533, 2013
MARV entry inh: qHTS for Inhibitors of binding or entry into cells for Marburg Virus. Potency, µM (top dose mostly 49.2 µM), for the others: at the highest dose activity change, negative = inhibition, most hits filed as inhibitors. Marburg virus pseudotype entry/binding inhibition, cell-based. hit rate 6.5% among 18,000. AID 720532, 2013
Numbers without * were called inactive; [ ] = dose if it differs, or a comment. Sampled rows, rich in hits. Any-hit rate of the full collection: about 8.6%. The call rests on the fitted dose curve; tested in HEK293 cells. On the % scale 0 is the no-effect control and ±100 the full control effect; potency means the concentration at half of the fitted maximal effect.

`O=C(OC1Cc2c(O)cc(O)cc2OC1c1cc(O)c(O)c(O)c1-c1c(C2Oc3cc(O)cc(O)c3CC2OC(=O)c2cc(O)c(O)c(O)c2)cc(O)c(O)c1O)c1cc(O)c(O)c(O)c1` (centres undefined) gave Lassa entry -2% and MARV entry inh 11µM*.
`COc1ccc(S(=O)(=O)N(CCO)c2ccccc2CN(C)CC=Cc2ccc(Cl)cc2)cc1` gave Lassa entry 11µM* and MARV entry inh 10µM*.
For COc1cccc([C@@H]2Oc3ccc(OC)cc3C(=O)[C@@H]2O)c1 the results were Lassa entry 92%[8.59 µM] and MARV entry inh -11%[8.59 µM].
COC(=O)C1=C(C(=O)OC)[C@@H]2Nc3ccccc3[C@@]23C[C@@H](C(=O)OC)N(C(=O)NCCBr)C3=N1 was read as Lassa entry -11%[8.59 µM] and MARV entry inh 78%[8.59 µM].
Screening O=C(Nc1n[nH]c2nc(-c3ccco3)c(Br)cc12)C1CC1 returned Lassa entry 66% and MARV entry inh inconclusive.
`C=C1CC[C@H](O)CC1=C/C=C1\CCC[C@]2(C)[C@@H]([C@H](C)CCCC(C)(C)O)CC[C@@H]12` gave Lassa entry 13µM* and MARV entry inh 12%.
`CC(C)[C@@H]1NC(=O)[C@@H](Cc2ccccc2)NC(=O)[C@H](CC(=O)O)NC(=O)CNC(=O)[C@H](CCCN=C(N)N)NC1=O` gave Lassa entry -19% and MARV entry inh -14%.
CCNC(C)Cc1cccc(C(F)(F)F)c1 (centres undefined) was read as Lassa entry 2% and MARV entry inh 11%.
`COc1cccc([C@@H]2Oc3ccc(Br)cc3C(=O)[C@@H]2OC(=O)Nc2ccc(OC(F)F)cc2)c1` gave Lassa entry 110%[8.59 µM] and MARV entry inh 39%[8.59 µM].
COc1ccc([C@H]2Sc3ccccc3N(CCN(C)C)C(=O)[C@H]2OC(C)=O)cc1 was read as Lassa entry inconclusive and MARV entry inh -15%[17.8 µM].
For C=CCOC(=O)N[C@@H](c1coc2ccccc2c1=O)[C@@H](C)C=CCC(=O)OC the results were Lassa entry -11%[8.59 µM] and MARV entry inh -3%[8.59 µM].
Screening CCN1C(=NCC(C)C)N[C@@H](CCc2ccccc2)[C@H](C(=O)OC)[C@H]1C returned Lassa entry -1%[8.59 µM] and MARV entry inh inconclusive.
For CCCCCCN1C[C@H](O)[C@@H](n2cc(C3CC3)nn2)C[C@H]1c1ccc(Cl)cc1 the results were Lassa entry -32% and MARV entry inh inconclusive.
`CCOC(=O)CN1C(=O)[C@]2(O[C@H](C)CC3=CCCC32)c2c(Br)cccc21` (some centres undefined) gave Lassa entry -7%[8.59 µM] and MARV entry inh inconclusive.
For OCCNCCCOc1cccc(Cl)c1Cl the results were Lassa entry inconclusive and MARV entry inh 6.3µM*.
`Nc1ncc(-c2cccc(S(N)(=O)=O)c2)c2scc(-c3ccc(F)c(Cl)c3)c12` gave Lassa entry inconclusive and MARV entry inh 3.1µM*.
CCON=O was read as Lassa entry 10µM* and MARV entry inh -18%.
COC(=O)C1=C(C)N(Cc2ccccc2)C(=O)NC1CCc1ccccc1 (centres undefined) was read as Lassa entry 6%[8.59 µM] and MARV entry inh 23%[8.59 µM].
Screening COc1ccc(-c2nc(-c3ccccc3)oc2NC2CCCCC2)cc1 returned Lassa entry 12%[8.59 µM] and MARV entry inh 31%[8.59 µM].
`CC1(C)O[C@H]2O[C@H]([C@H](O)CON=C3[C@H]4CCn5c(=O)n(-c6ccccc6)c(=O)n5[C@@H]4[C@H](O)[C@@H]4O[C@H]34)[C@H](O)[C@@H]2O1` gave Lassa entry 20%[8.59 µM] and MARV entry inh 39%[8.59 µM].
CCCCOc1cc(C(=O)OCCN(CC)CC)ccc1N was read as Lassa entry -15%[17.8 µM] and MARV entry inh -16%[17.8 µM].
For COC(=O)C1=C(C(=O)OC)[C@@H]2N(C)c3ccccc3[C@@]23C[C@@H](C(=O)OC)N(C(=O)NCCBr)C3=N1 the results were Lassa entry -1%[8.59 µM] and MARV entry inh inconclusive.
Screening CCN(CC)CCNC(=O)c1cnn(-c2nccc(-c3cc4ccccc4o3)n2)c1C returned Lassa entry inconclusive and MARV entry inh 13µM*.
`CC(C)(C)NC[C@H](O)COc1ccccc1C1CCCC1` gave Lassa entry inconclusive and MARV entry inh 7.9µM*.
Screening CN(C)CCc1c[nH]c2ccc(O)cc12 returned Lassa entry -9% and MARV entry inh -13%.
`O[C@H]1C[C@H](c2ccc(Cl)cc2)N(CC2CCCCC2)C[C@H]1n1cc(-c2ccc(F)cc2)nn1` gave Lassa entry -17% and MARV entry inh -28%.
`COc1cc([C@@H]2c3cc4c(cc3C(OC3OC5COC(C)OC5C(O)C3O)C3COC(=O)[C@@H]32)OCO4)cc(OC)c1O` (some centres undefined) gave Lassa entry 7.9µM* and MARV entry inh 25µM*.
COc1cc2ncn(-c3cc(OC(C)c4ccccc4Cl)c(C(N)=O)s3)c2cc1OC (centres undefined) was read as MARV entry inh 3.5µM*.
`COc1ccc(-c2cc3ccccc3c(=O)o2)cc1` gave Lassa entry 38% and MARV entry inh 44%.
`O=C(Nc1ccccc1)OCC(CN1CCCCC1)OC(=O)Nc1ccccc1` (centres undefined) gave Lassa entry -13% and MARV entry inh 13µM*.
Screening C[C@@H]1C=CCCO[C@]12C(=O)Nc1ccc(O)cc12 returned Lassa entry -19%[8.59 µM] and MARV entry inh 10%[8.59 µM].
For CCCOC(=O)c1ccc(O)cc1 the results were Lassa entry -16%[107 µM] and MARV entry inh 15%[107 µM].
`Nc1ccccc1C(=O)C=Cc1ccc2c(c1)OCO2` gave Lassa entry 46%[8.59 µM] and MARV entry inh 97%[8.59 µM].
For COc1cc(/C=C/C(=O)N2CCCCC2=O)cc(OC)c1OC the results were Lassa entry 11µM* and MARV entry inh 13µM*.
Screening COc1cc(SC)ccc1C(=O)N1CCC(Cc2ccccc2)CC1 returned Lassa entry 11µM* and MARV entry inh -17%.
